From PubChem BioAssay
Active and inactive are the calls of the source.

Columns and labels:
[1] = binders of probe aFSTL3 on microarray, primary screen, stem cell growth factor project, biochemical, small-molecule microarray, fluorescence 635/667 (AID 1064); conditions: higher = more signal;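 also: measures binding of the biotinylated anti-FSTL3 antibody to printed compounds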
[2] = binders from COS7 lysate, DM2A8 probe, primary screen, torsin A project, cell lysate, small-molecule microarray, fluorescence 635/667 (AID 1065); conditions: higher = more signal, COS7 lysate expressing mutant human TOR1A
[3] = binders of probe aFGF2 on microarray, primary screen, stem cell growth factor project, biochemical, small-molecule microarray, fluorescence 635/667 (AID 1067); conditions: higher = more signal;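 also: measures binding of biotinylated aFGF2 protein to printed compounds on slides; z-score merges feature fluorescence and signal-to-noise across triplicate slides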
[4] = binders of probe aFGF10 on microarray, primary screen, stem cell growth factor project, biochemical, small-molecule microarray, fluorescence 635/667 (AID 1071); conditions: higher = more signal;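 also: score merges 667 nm spot intensity and signal to noise from triplicate slides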
[5] = target: Neurogenic locus notch homolog protein 2 (Homo sapiens) (UniProt Q04721); assay: Notch2 binders on small-molecule microarrays, primary screen, biochemical, small-molecule microarray, 635 nm fluorescence, stem cell growth factors (AID 1073); conditions: Notch2 binding, higher = more signal
[6] = target: Pro-neuregulin-1, membrane-bound isoform (Homo sapiens) (UniProt Q02297); assay: NRG1 binders on small-molecule microarrays, primary screen, psychiatric disease protein project, biochemical, small-molecule microarray, fluorescence 635/667 (AID 1075); conditions: NRG1 binding, 635 nm fluorescence, higher = more signal;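 also: score combines 667 nm spot fluorescence with signal to noise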
[7] = tested on: Neuregulin-1 EGF-like domain; assay: binders of neuregulin-1 EGF-like domain, primary screen, biochemical, small-molecule microarray, 635 nm fluorescence (AID 1081); conditions: small-molecule microarray binding, higher = more signal;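 also: binding of the protein to compounds printed on small-molecule microarray slides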
[8] = FRG1 promoter luciferase signal modulators, primary screen, FRG1 inhibition for FSHD, cell-based, C2C12 myotubes, firefly/Renilla luciferase, luminescence (AID 1084); conditions: higher = more signal, called active from +8 up or from −8 down
[9] = binders of probe aFST on microarray, primary screen, stem cell growth factor project, biochemical, small-molecule microarray, fluorescence 635/667 (AID 1086); conditions: higher = more signal;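 also: score merges 667 nm fluorescence with signal-to-noise of each printed compound spot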
[10] = binders of probe aHhip on microarray, primary screen, stem cell growth factor project, biochemical, small-molecule microarray, fluorescence 635/667 (AID 1087); conditions: higher = more signal;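 also: score merges spot fluorescence at 667nm with spot signal to noise ratio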
[11] = tested on: PRMT1 (protein arginine N-methyltransferase 1); assay: PRMT1 binders on small-molecule microarrays, primary screen, biochemical, small-molecule microarray, 635 nm fluorescence (AID 1088); conditions: small-molecule microarray binding, higher = more signal;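 also: binding of Prmt1 protein to compounds spotted on small-molecule microarray slides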
[12] = yeast growth modulation, basal conditions, primary screen, YJM789 clinical isolate, OD600, 24 h (AID 1089);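 also: growth of clinical yeast isolate S. cerevisiae YJM 789 seeded 1000 cells per well; test concentration not given here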; conditions: S. cerevisiae YJM789 growth, higher = more signal, called active from +8 up or from −8 down
[13] = fission yeast growth modulation, primary screen, strain 972, OD600, 24 h, no modulator (AID 1090);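 also: basal condition with compound alone and no growth modifier present; test concentration not given here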; conditions: S. pombe 972 growth, higher = more signal, called active from +8 up or from −8 down
[14] = S. cerevisiae growth modulation with rapamycin, primary screen, strain BY4716, OD600, 96 h (AID 1091); conditions: higher = more signal, called active from +8 up or from −8 down; also: test concentration not given here
[15] = target: Torsin-1A-interacting protein 2 (Homo sapiens) (UniProt Q8NFQ8); assay: LULL1 binders on small-molecule microarray, primary screen, cell lysate, human LULL1 lysate, 635/667 nm fluorescence (AID 1092); conditions: hLULL1 lysate binding, 635 nm fluorescence, higher = more signal;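 also: probe is lysate of COS7 cells overexpressing human LULL1; score merges per-feature 667 nm fluorescence with signal-to-noise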
[16] = E. coli growth modulation, two-sided OD650, primary screen, E. coli filamentation project, strain DRC41, 24 h (AID 1093); conditions: OD650, 24 h, higher = more signal, called active from +8 up or from −8 down;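 also: MC1000 strain lacking acrAB efflux and sulA so SOS filamentation is blocked; test concentration not given here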
[17] = small-molecule microarray binders of probe aLefty2, primary screen, biochemical, biotinylated probe, 635/667 nm fluorescence (AID 1094); conditions: higher = more signal;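 also: score merges spot fluorescence near 667 nm with spot signal-to-noise ratio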
[18] = tested on: Noggin (protein binding on small-molecule microarray); assay: Noggin binders on small-molecule microarray, primary screen, biochemical, 635/667 nm fluorescence (AID 1095); conditions: 635 nm fluorescence, higher = more signal;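 also: score merges 667 nm feature fluorescence with signal to noise over triplicate slides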
[19] = target: Neurogenic locus notch homolog protein 3 (Homo sapiens) (UniProt Q9UM47); assay: NOTCH3 binders on small-molecule microarray, primary screen, biochemical, 635/667 nm fluorescence (AID 1096); conditions: NOTCH3 binding, 635 nm fluorescence, higher = more signal
[20] = small-molecule microarray binders of probe aEGFR, primary screen, biochemical, biotinylated probe, 635/667 nm fluorescence (AID 1097); conditions: higher = more signal;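 also: probe is a biotinylated anti-EGFR antibody binding compounds printed on slides; score combines fluorescence near 667 nm and signal to noise of each spot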

Chain of Neurogenic locus notch homolog protein 3 (Homo sapiens) (Q9UM47 whole entry, looked up): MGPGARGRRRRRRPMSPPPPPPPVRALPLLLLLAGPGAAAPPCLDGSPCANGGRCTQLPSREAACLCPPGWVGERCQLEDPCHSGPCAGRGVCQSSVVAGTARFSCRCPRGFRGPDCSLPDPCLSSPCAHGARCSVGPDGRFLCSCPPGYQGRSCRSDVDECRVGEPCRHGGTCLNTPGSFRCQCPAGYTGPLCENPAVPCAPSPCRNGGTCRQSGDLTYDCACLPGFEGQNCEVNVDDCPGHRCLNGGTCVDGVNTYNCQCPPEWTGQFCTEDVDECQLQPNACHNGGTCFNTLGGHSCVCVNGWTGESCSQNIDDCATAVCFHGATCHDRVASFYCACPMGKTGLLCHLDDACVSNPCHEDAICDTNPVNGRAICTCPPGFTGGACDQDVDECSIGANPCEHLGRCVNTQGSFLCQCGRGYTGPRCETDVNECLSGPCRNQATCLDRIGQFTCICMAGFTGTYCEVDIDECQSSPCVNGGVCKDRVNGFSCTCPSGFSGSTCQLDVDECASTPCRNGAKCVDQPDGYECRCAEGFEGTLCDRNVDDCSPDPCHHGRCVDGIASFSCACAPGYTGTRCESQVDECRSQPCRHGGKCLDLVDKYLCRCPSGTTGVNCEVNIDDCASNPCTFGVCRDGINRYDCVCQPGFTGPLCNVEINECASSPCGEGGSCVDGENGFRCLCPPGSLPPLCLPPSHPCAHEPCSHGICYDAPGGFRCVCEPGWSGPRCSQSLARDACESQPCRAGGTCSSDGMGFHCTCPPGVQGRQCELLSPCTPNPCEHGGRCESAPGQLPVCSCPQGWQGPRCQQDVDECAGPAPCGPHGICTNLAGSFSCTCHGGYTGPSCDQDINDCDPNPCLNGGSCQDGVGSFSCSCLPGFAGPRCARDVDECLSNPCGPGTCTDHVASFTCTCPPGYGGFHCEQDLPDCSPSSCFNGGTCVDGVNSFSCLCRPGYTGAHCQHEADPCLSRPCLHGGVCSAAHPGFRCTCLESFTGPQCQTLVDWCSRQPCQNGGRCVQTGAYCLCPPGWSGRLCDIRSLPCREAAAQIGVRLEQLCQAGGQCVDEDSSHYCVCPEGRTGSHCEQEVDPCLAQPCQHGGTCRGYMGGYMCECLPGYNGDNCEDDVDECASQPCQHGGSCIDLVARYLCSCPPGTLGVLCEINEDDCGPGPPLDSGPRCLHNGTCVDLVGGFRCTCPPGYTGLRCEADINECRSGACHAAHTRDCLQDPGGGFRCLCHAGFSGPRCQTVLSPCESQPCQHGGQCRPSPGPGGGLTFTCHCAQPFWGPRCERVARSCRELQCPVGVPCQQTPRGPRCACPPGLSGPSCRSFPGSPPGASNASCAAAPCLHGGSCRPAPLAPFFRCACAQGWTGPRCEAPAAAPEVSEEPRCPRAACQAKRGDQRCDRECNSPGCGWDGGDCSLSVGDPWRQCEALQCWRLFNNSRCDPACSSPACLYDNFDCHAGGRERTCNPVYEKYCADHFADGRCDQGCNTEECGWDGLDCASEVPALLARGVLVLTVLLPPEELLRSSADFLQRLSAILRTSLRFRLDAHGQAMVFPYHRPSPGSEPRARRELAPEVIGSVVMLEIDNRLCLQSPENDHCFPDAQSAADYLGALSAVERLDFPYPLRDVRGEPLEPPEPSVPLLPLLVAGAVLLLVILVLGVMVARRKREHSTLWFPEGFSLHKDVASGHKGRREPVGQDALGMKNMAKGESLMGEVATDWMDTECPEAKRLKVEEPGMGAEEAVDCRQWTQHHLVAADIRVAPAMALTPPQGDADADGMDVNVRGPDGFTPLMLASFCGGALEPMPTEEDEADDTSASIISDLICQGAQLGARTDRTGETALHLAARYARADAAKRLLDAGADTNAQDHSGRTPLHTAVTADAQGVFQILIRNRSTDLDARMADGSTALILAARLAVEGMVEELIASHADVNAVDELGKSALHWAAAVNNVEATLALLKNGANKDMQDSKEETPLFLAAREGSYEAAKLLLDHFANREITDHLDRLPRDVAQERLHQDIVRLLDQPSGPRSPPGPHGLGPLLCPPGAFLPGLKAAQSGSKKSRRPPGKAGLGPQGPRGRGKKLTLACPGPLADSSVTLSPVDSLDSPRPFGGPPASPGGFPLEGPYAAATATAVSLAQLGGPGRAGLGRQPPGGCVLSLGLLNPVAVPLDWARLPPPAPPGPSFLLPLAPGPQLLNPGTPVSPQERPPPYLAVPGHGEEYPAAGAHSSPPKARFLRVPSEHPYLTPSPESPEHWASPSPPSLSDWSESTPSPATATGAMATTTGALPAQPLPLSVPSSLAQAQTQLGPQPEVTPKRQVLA
Chain of Pro-neuregulin-1, membrane-bound isoform (Homo sapiens) (Q02297 whole entry, looked up, the tested form may be a part, canonical isoform): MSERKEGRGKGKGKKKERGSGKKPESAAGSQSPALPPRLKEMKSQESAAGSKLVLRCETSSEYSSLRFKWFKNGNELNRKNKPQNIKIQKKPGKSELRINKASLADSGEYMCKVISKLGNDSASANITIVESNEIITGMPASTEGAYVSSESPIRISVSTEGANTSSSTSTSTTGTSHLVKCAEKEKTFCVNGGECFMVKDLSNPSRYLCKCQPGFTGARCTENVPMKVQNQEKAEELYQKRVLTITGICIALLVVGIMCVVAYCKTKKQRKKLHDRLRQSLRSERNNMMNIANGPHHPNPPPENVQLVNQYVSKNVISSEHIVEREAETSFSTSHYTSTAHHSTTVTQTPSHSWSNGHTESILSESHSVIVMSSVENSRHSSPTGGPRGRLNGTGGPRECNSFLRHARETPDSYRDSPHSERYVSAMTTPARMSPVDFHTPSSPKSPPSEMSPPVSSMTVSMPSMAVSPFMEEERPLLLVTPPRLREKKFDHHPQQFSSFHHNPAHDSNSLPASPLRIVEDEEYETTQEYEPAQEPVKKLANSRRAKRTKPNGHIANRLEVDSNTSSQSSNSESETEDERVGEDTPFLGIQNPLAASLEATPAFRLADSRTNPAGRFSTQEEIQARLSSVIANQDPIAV
Chain of Torsin-1A-interacting protein 2 (Homo sapiens) (Q8NFQ8 whole entry, looked up): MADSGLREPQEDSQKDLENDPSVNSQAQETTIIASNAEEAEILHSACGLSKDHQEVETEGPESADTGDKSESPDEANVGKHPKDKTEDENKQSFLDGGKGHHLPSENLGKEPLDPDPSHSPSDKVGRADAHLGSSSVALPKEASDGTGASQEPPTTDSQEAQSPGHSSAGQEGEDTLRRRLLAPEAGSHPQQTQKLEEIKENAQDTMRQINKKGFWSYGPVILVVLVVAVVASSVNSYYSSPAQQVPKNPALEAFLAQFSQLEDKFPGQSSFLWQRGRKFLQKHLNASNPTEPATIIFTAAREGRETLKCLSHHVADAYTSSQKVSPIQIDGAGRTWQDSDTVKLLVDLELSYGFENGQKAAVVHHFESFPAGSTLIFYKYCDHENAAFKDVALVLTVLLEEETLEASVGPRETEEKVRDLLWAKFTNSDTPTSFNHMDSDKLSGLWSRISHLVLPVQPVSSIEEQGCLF

SMILES	composite z-score [1]	composite z-score [2]	composite z-score [3]	composite z-score [4]	composite z-score [5]	composite z-score [6]	composite z-score [7]	z-score [8]	composite z-score [9]	composite z-score [10]	composite z-score [11]	z-score [12]	z-score [13]	z-score [14]	composite z-score [15]	z-score [16]	composite z-score [17]	composite z-score [18]	composite z-score [19]	composite z-score [20]
COCCOC(=O)N1C(=O)[C@@]2(c3cc(C#CCNC(N)=O)ccc31)[C@H](c1ccc(OCCO)cc1)N1[C@H](c3ccccc3)[C@H](c3ccccc3)OC(=O)[C@H]1[C@@H]2C(=O)Nc1nc2ccccc2s1	1.02	0.208	-0.0399	0.371	-0.97	0.396	-0.757	3.98 (inactive)	0.98	0.136	0.75	1.55 (inactive)	1.11 (inactive)	3.55 (inactive)	0.376	2.56 (inactive)	0.162	0.895	0.865	0.0894
CN1C2C=C(c3ccc(CO)cc3)C(C3C(=O)N(C(N)=O)C(=O)C32)C1c1cccs1 (stereo not given)	0.631	0.056	-0.0566	0.0657	-0.458	0.839	1.27	1.02 (inactive)	-0.221	-0.0645	0.4	0.697 (inactive)	-1.74 (inactive)	1.21 (inactive)	0.813	1.22 (inactive)	-0.0774	0.198	-0.25	-0.0798
CO[C@H]1COC(=O)[C@H](C)NC(=O)CC=C[C@@H](C)[C@H](NS(=O)(=O)c2ccc(C)cc2)COC(=O)[C@@H](OCc2ccccc2)C=C[C@@H]1C	-0.452	0.148	-0.183	-0.0799	-0.563	-0.157	-0.477	-0.0584 (inactive)	-0.234	-0.0237	0.229	1.22 (inactive)	0.129 (inactive)	2.1 (inactive)	-0.569	0.176 (inactive)	-0.316	0.801	-0.439	-0.168
O=C1OCCC=C[C@H]2OC34C=CCN(Cc5ccccc5)C(=O)[C@H]3N(CCO)C(=O)[C@@H]4C12 (stereo not given in full)	0.672	-0.465	-0.183	-0.575	-0.607	-0.419	-0.574	0.135 (inactive)	-0.402	-0.0645	-1.05	-2.04 (inactive)	-4.14 (inactive)	-1.5 (inactive)	-0.89	2.71 (inactive)	-0.172	-0.526	-0.634	-0.304
COCCOC(=O)N1C(=O)[C@@]2(c3cc(C#CC4=CCCCC4)ccc31)[C@H](C(=O)NC[C@H](O)c1ccccc1)[C@H]1C(=O)O[C@H](c3ccccc3)[C@H](c3ccccc3)N1[C@@H]2c1ccc(OCCO)cc1	-0.409	0.782	-0.0566	0.478	1.26	1.12	1.26	0.916 (inactive)	0.575	-0.0645	1.54	2.15 (inactive)	1.44 (inactive)	4.41 (inactive)	2.41	-0.662 (inactive)	-0.003	1.85	1.13	-0.144
CO[C@H]1COC(=O)[C@H](Cc2ccccc2)NC(=O)CC=C[C@@H](C)[C@H](OC)COC(=O)CC=C[C@@H]1C	-0.453	0.421	-0.0643	0.324	-0.156	0.131	0.316	-0.244 (inactive)	0.244	-0.504	-0.141	-0.39 (inactive)	-1.44 (inactive)	-0.617 (inactive)	0.239	0.296 (inactive)	-0.152	0.344	0.717	0.0875
CCCC=C(CCC)[C@@H](NC(=O)c1ccccc1)c1ccccc1	0.969	-0.239	-0.0392	-0.41	-0.028	-0.806	-0.943	-0.788 (inactive)	0.636	0.304	-0.732	0.0874 (inactive)	-0.272 (inactive)	0.912 (inactive)	0.446	-0.494 (inactive)	-0.0446	-0.96	-0.177	-0.0828
CCOC(=O)C[C@H]1[C@H](OC(=O)c2ccccc2-c2ccccc2)[C@@H](NC(=O)c2ccc(-c3ccccc3)cc2)c2cc(OCCCO)ccc2N1C(=O)Cc1ccc(OC)cc1	-0.191	-0.0021	-0.0642	0.389	0.212	-0.109	0.373	0.524 (inactive)	0.437	-0.0346	0.362	-0.39 (inactive)	-0.826 (inactive)	0.27 (inactive)	0.775	-0.857 (inactive)	-0.0435	0.19	0.266	0.0651
C[C@@H]1CC[C@H]2C(=O)N3[C@@H](CC[C@@H](C)[C@@H]3c3cccc(N4CCOCC4)c3)C(=O)N2[C@H]1c1cccc(Br)c1	-0.0356	0.237	-0.108	0.528	0.263	0.942	0.987	-0.649 (inactive)	0.166	0.0373	0.969	-0.586 (inactive)	-3.26 (inactive)	-1.19 (inactive)	1.6	0.732 (inactive)	0.075	0.964	0.981	0.161
